Screening results deposited in PubChem BioAssay by NMMLSC.
Most compounds without a hit are left out; they make up all but 0.93% or so of the library.
RPL19A-GFP yeast: modulators of TOR pathway RPL19A-GFP in S. cerevisiae; S. cerevisiae RPL19A-GFP strain, flow cytometry, 3 h; hits give low values; percent response vs DMSO, % at 10 µM; 330,000 compounds, 0.3% hits; AID 2025;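 active = percent response vs DMSO below 50%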;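 also: median channel GFP fluorescence of the barcoded RPL19A-GFP strain; ratio of sample median GFP to plate DMSO average so 100% = DMSO; lower means less RPL19A-GFP as with rapamycin TOR inhibition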
AGP1 TOR yeast: alters AGP1-GFP fluorescence in TOR pathway yeast screen; S. cerevisiae AGP1-GFP multiplex flow cytometry, 3 h; GFP as percent of DMSO wells; 320,000 compounds, 0.02% hits; GFP response vs DMSO, % at 10 µM;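 active = GFP response relative to DMSO above a set limit, near screen average plus 3 SD, cut at about 150% in these data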;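 also: median GFP channel fluorescence of the gated AGP1 strain per well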
MEP2 TOR yeast: yeast TOR pathway MEP2-GFP modulation. S. cerevisiae MEP2-GFP strain, flow cytometry GFP, 3 h; 100% = DMSO control level. GFP response vs DMSO, % at 10 µM. 330,000 compounds, 0.51% hits. AID 2016;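 active = GFP response versus DMSO above a set limit, roughly screen mean plus 3 SD, cut at about 180% in these data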;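 also: median GFP fluorescence of the barcode-gated MEP2-GFP cells per well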
CIT2 TOR yeast: alters CIT2-GFP fluorescence in TOR pathway yeast screen; S. cerevisiae CIT2-GFP strain, flow cytometry, 3 h; 100 means same as DMSO wells; GFP response vs DMSO, % at 10 µM; 320,000 compounds, 0.065% hits;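 active = GFP response relative to DMSO above a set limit, near the screen mean plus 3 SD, cut at about 150% in these data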;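 also: ratio of well median GFP fluorescence to mean of DMSO wells on the plate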
LAP4 TOR yeast: yeast TOR pathway LAP4-GFP modulation; 320,000 compounds, 0.34% hits; AID 2023; GFP response vs DMSO, % at 10 µM; S. cerevisiae LAP4-GFP multiplex, flow cytometry GFP, 3 h; median GFP as percent of DMSO wells;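 active = GFP response vs DMSO above a set limit, about the screen mean plus 3 SD, cut at about 150% in these data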
LAP4 cherry2: second confirmation of modulators of TOR reporter LAP4-GFP in yeast; shares compounds with LAP4 TOR yeast; S. cerevisiae LAP4-GFP strain, flow cytometry GFP, 3 h; GFP response vs DMSO, % at 10 µM; 590 compounds, 20% hits;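 active = GFP signal as percent of the solvent control above about 150%, meaning raised reporter expression, limit read from the data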;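 also: ratio of well median GFP fluorescence to plate DMSO mean so 100% = DMSO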
MEP2 cherry2: second confirmation of modulators of TOR reporter MEP2-GFP in yeast; shares compounds with LAP4 TOR yeast; S. cerevisiae MEP2-GFP strain, flow cytometry GFP, 3 h; GFP response vs DMSO, % at 10 µM; 590 compounds, 10% hits; AID 2622;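 active = GFP signal above 150% of the solvent control wells, that is a rise of more than half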;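 also: median channel GFP fluorescence of all gated yeast cells per well; ratio of median GFP to plate DMSO average so 100% = DMSO level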
RPL19A GFP CP2: yeast RPL19A-GFP TOR reporter modulation, second cherry pick | shares compounds with LAP4 TOR yeast | S. cerevisiae RPL19A-GFP strain, flow cytometry GFP, 3 h; hits give low values; 100% means same as DMSO wells | GFP response vs DMSO, % at 10 µM | 590 compounds, 3% hits | AID 2623;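 active = under 65% GFP response relative to DMSO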;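 also: median GFP channel fluorescence per well over the all cells gate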
CIT2-GFP pick2: second confirmation of modulators of TOR reporter CIT2-GFP in yeast. AID 2624. 590 compounds, 8% hits. GFP response vs DMSO, % at 10 µM. S. cerevisiae CIT2-GFP strain, flow cytometry GFP, 3 h; DMSO control wells read 100%. shares compounds with LAP4 TOR yeast;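 active = GFP response vs DMSO above about 150%, limit read from the data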;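 also: median green fluorescence per well over all gated yeast cells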
AGP1 GFP CP2: yeast AGP1-GFP TOR reporter modulation, second cherry pick; shares compounds with LAP4 TOR yeast; S. cerevisiae AGP1-GFP strain, flow cytometry GFP, 3 h; percent response vs DMSO, % at 10 µM; 590 tested, under 10 active;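 active = over 150 percent of DMSO response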;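 also: median GFP channel fluorescence over all cells without mother daughter split; sample median GFP divided by mean DMSO control so 100% equals DMSO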
Yeast autofluor: yeast s288c autofluorescence artifact, counter-screen; shares compounds with LAP4 TOR yeast; S. cerevisiae s288c, 520 nm autofluorescence, flow cytometry, 3 h; hits give high values; zero means same as solvent-only cells; fluorescence change (kMESF span) at 33 µM; 610 tested, under 10 active; AID 2757;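 active = fluorescence span over the dose series, or activity score, above about 33, limit read from the data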
s288c autofl DR: TOR screen hit shows autofluorescence in yeast s288c. shares compounds with LAP4 TOR yeast. S. cerevisiae s288c parental, compound autofluorescence, flow cytometry, 3 h. fluorescence change (span) at 33 µM. 110 tested, under 10 active. AID 488829;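 active = fluorescence change span, or the activity score built from it, above 25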
TORC1 bypass: stops wildtype yeast growth while TORC1 bypass cells still grow. shares compounds with LAP4 TOR yeast. S. cerevisiae BY4741 spot growth rating, 48-72 h; hits give low values. growth rating (0-3) at 30 µM. 120 tested, under 10 active. AID 504456;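 active = growth rating at most 1 for wild type yeast while the TORC1 bypass strain still grows fully, rated 3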
* marks the source's active call; other numbers are inactive results; nt = not tested or not shown; [ ] = dose if it differs, or a comment.

SMILES	RPL19A-GFP yeast	AGP1 TOR yeast	MEP2 TOR yeast	CIT2 TOR yeast	LAP4 TOR yeast	LAP4 cherry2	MEP2 cherry2	RPL19A GFP CP2	CIT2-GFP pick2	AGP1 GFP CP2	Yeast autofluor	others
CC(=O)Nc1ccc(S(=O)(=O)NCC2CCCO2)cc1 (stereo unspecified)	90	95	99	87	102	nt	nt	nt	nt	nt	nt
Cc1ccc(C(=O)N/N=C/c2ccc([N+](=O)[O-])s2)cc1	101	92	102	90	106	nt	nt	nt	nt	nt	nt
N#Cc1ccc(-c2csc(NC(=O)/C=C/c3cccs3)n2)cc1	104	97	108	98	106	nt	nt	nt	nt	nt	nt
CCN1CCN(c2cc(C)c3cc(NC(=O)c4cccc(OC)c4)ccc3n2)CC1	60	49	154	90	100	102	96	101	118	99	nt
COc1cccc(/C=N/Nc2ccc([N+](=O)[O-])cn2)c1O	97	99	113	97	156*	161*	114	94	106	91	0.51
CCOC(=O)c1cc(S(=O)(=O)N2CCOCC2)cn1C	102	106	106	99	105	nt	nt	nt	nt	nt	nt
CC(=O)Nc1ncnc2c1c(-c1ccc(Cl)cc1)nn2C(C)(C)C	64	85	88	55	146	113	107	59*	68	79	-0.91	s288c autofl DR=0.14;TORC1 bypass=3
O=[N+]([O-])c1ccc(-c2cn3nc(-c4ccccc4)c(-c4ccccc4)nc3n2)cc1	105	50	261*	119	171*	nt	nt	nt	nt	nt	3.1
CCOc1ccccc1NC(=O)C1C2C=CC(O2)C1C(=O)O (stereo unspecified)	85	nt	121	100	123	nt	nt	nt	nt	nt	nt
COC(=O)/C(=C/c1c[nH]c2ccccc12)[N+](=O)[O-]	85	89	87	86	178*	nt	nt	nt	nt	nt	0.1
COc1ccc(C(=O)c2ccccc2Cl)cc1OC	104	97	95	100	94	nt	nt	nt	nt	nt	nt
CC(=O)c1c(C)[nH]c(C(=O)COC(=O)c2ccc(C)s2)c1C	118	124	131	120	153*	99	105	101	98	100	nt
CCOC(=O)/C(=C\c1cn(C)c2ccccc12)[N+](=O)[O-]	80	59	98	57	207*	nt	nt	nt	nt	nt	2.2
Cc1ccc(Cc2cc(-c3ccc(C)cc3)n[nH]c2=O)cc1	96	99	87	96	102	nt	nt	nt	nt	nt	nt
CC(C)c1cc(-c2cc(C(=O)Nc3ccccc3)on2)nc(NCC2CC2)n1	92	91	107	80	104	99	106	100	93	99	nt
CCN1/C(=C/c2ccc3cc(C)ccc3[n+]2CC)Sc2ccc3sccc3c21	90	124	588*	366*	300*	nt	nt	nt	nt	nt	8.8
